Source: PubChem BioAssay
Compounds with a hit are over-represented: about 7.3% of the library has one in this group of screens.
uPA surface inh: blocks generation of uPA at the cell surface; AID 540303; 330,000 compounds, 0.31% hits; cell surface uPA generation assay, qHTS; Potency, µM (doses to about 38.3 µM), usual class: inhibitors; active means well fitted inhibition curve with a large enough effect; inconclusive means small, poorly fitted or top-dose-only effect; inactive means no such curve, though single readings can be large or run the other way; tested in mouse RAW 264.7 cells; further: nearly all actives have a fitted effect of over 55% in size
SMN2 splice enh: increases expression of the SMN2 splice variant | HEK293 SMN2-luciferase splicing reporter, luminescence, 30-36 h | Potency, µM (series often up to 46.1 µM), usual class: activators | 210,000 compounds, 2.8% hits | AID 1458; further: nearly all actives have a fitted effect of over 55% in size
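HEK293 cells carry an SMN2 […]–luciferase reporter in which exon 7 inclusion puts luciferase in frame. Cells were plated 10-12 h before compound addition, then incubated 30-36 h at 37C. ONE-Glo luminescence was read; sodium butyrate at 4.5 mM final served as control.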
ELG1 genotoxic: genotoxicity induction in ELG1-luciferase HEK293T cells; HEK293T ELG1-luciferase reporter, luminescence, 16 h; Potency, µM (titrated, usually from 46 µM), usual class: activators; 330,000 compounds, 1.3% hits; AID 504466; further: nearly all actives have a fitted effect of over 60% in size
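Screening used a luciferase reporter fused to human ELG1 in HEK293T cells. Luminescence was read on a CCD plate imager after 16 hr exposure and 30 min ONE-Glo incubation.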
Rab9 promoter act: Rab9 promoter activation. Huh7 Rab9 promoter-luciferase reporter, luminescence, 24 h. Potency, µM (series often up to 9.22 µM), actives largely listed as activators. 320,000 compounds, 2.8% hits; further: nearly all actives have a fitted effect of over 60% in size
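Steps: seed 1500 Huh7 Rab9-luc cells per well, rest 2 h at 37 °C; add compound in DMSO; incubate 24 h; add luciferase reagent, 10 min ambient; read luminescence.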
FLuc modulator: inhibits or activates purified firefly luciferase, miR-21 counter-screen; Potency, µM (top dose mostly 57.5 µM), usual class: inhibitors; P08659; AID 588342; purified FLuc, Km substrates, luminescence inhibition; 360,000 compounds, 6.9% hits; further: nearly all actives have a fitted effect of over 55% in size
Target sequence (P08659 whole entry, looked up): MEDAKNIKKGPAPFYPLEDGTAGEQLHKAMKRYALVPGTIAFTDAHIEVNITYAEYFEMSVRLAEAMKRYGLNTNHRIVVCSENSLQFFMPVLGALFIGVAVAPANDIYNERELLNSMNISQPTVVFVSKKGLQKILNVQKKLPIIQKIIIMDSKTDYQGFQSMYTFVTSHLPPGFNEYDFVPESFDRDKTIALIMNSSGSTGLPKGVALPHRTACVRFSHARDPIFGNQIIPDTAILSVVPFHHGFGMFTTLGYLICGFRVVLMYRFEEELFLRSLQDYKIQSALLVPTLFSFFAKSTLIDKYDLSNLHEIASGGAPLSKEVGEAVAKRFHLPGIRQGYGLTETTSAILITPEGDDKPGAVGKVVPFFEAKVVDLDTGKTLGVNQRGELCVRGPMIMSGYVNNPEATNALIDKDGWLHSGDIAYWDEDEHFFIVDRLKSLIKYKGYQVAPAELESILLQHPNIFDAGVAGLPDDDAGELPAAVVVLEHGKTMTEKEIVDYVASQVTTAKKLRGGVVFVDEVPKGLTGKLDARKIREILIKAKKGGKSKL
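Purified P. pyralis luciferase (10nM final) with 10uM D-luciferin and 10uM ATP (Km levels) in 50mM Tris acetate pH 7.5, 10mM Mg acetate, 0.01% Tween-20, 0.05% BSA; qHTS 6-point titration, ~60 µM downward; luminescence read.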
NPC1 prom act: NPC1 promoter activation | Huh7 NPC1 promoter luciferase reporter, 24 h | Potency, µM (highest dose often 9.22 µM), actives largely listed as activators | 320,000 compounds, 2.4% hits; further: nearly all actives have a fitted effect of over 60% in size
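Readout is luciferase luminescence, reflecting NPC1 promoter activation in stably transfected Huh7 cells after 24 h compound exposure at 37 °C in reduced-serum medium with 10% FBS.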
Each line names hits and unclear results; the compound was inactive in the other large screens. Unless noted, the call rests on the fitted dose curve; in most records, active means well fitted curve in the direction sought with a large enough effect; inconclusive means small, poorly fitted or top-dose-only effect, or another doubt; inactive means no such curve, though single readings can be large; an effect the other way counts as inactive or inconclusive.

Cc1cccc(CCNC(=O)c2cc3c(=O)[nH]c4ccc(C)cc4c3s2)c1	none (no result: uPA surface inh, ELG1 genotoxic, Rab9 promoter act, NPC1 prom act)
Cc1ccc(C(=O)/C=C/NCc2ccc(F)cc2)cc1	FLuc modulator 17µM
NS(=O)(=O)c1ccc(NC(=O)/C=C/c2cn(-c3ccccc3)nc2-c2cccc(Cl)c2)cc1	none
CCc1cc2c(SCC(=O)c3ccccc3)ncnc2s1	SMN2 splice enh 8.9µM, ELG1 genotoxic inconclusive, FLuc modulator inconclusive
Cc1ccc(NC(=O)c2cc3nc(-c4ccccc4)cc(-c4ccccc4)n3n2)cc1	none (no result: uPA surface inh, ELG1 genotoxic, Rab9 promoter act, NPC1 prom act)
CCN(CC(=O)Nc1ccc2c(c1)OCCO2)C(=O)c1ccc(Cl)cc1Cl	ELG1 genotoxic inconclusive, Rab9 promoter act 1.41µM, FLuc modulator 7.57µM, NPC1 prom act 3.98µM (no result: SMN2 splice enh)
O=Nc1c(-c2c(O)[nH]c3cc(Br)ccc23)[nH]c2ccccc12	uPA surface inh inconclusive, SMN2 splice enh 16µM, ELG1 genotoxic inconclusive, Rab9 promoter act 3.7µM, FLuc modulator 9.5µM, NPC1 prom act 2.9µM
COC(=O)c1ccccc1NC(=O)c1ccc(-c2cccc(Cl)c2)o1	SMN2 splice enh 10µM, ELG1 genotoxic inconclusive, NPC1 prom act inconclusive
O=C(Nc1ccc(C(=O)c2ccc(C(=O)O)c(C(=O)O)c2)cc1)c1ccccc1	FLuc modulator 11µM (no result: SMN2 splice enh)
FC(F)Oc1ccc(NC(=S)NC2CCCCCCC2)cc1	FLuc modulator 19µM (no result: SMN2 splice enh)
COc1cccc(C=Nc2cc(C)cc(C)c2)c1O	none
COc1ccc(S(=O)(=O)NCc2nc(-c3ccccc3)no2)cc1	none (no result: uPA surface inh, ELG1 genotoxic, Rab9 promoter act, NPC1 prom act)
Cc1ccc(C(=O)c2sc3nsc(C)c3c2N)cc1	SMN2 splice enh 10µM, ELG1 genotoxic 0.581µM, Rab9 promoter act 2.82µM, FLuc modulator 1.69µM, NPC1 prom act 1.12µM
CCn1c(CN2CCN(c3cccc(Cl)c3)CC2)nc2c1c(=O)[nH]c(=O)n2C	none (no result: uPA surface inh, ELG1 genotoxic, Rab9 promoter act, NPC1 prom act)
COc1ccc(C(=O)NC(Cc2c[nH]c3ccccc23)C(=O)O)cc1 (stereo not given)	FLuc modulator 19µM (no result: SMN2 splice enh)
CC(=O)OCCC(C)CCC=C(C)C (stereo not given)	none (no result: uPA surface inh, ELG1 genotoxic, Rab9 promoter act, FLuc modulator, NPC1 prom act)
O=c1cc(-c2ccco2)oc2ccc(Cl)cc12	ELG1 genotoxic inconclusive
CC(=O)Cc1nsc(Nc2ccccc2)n1	ELG1 genotoxic inconclusive
CC(=N/O)/C(C)=N\NC(=O)c1ccccn1	SMN2 splice enh inconclusive, ELG1 genotoxic inconclusive, Rab9 promoter act inconclusive
N#CCC(=O)N1CC2(CC(c3cccc(NC(=O)COc4ccc(Cl)cc4)c3)=NO2)C[C@@H]1C(N)=O (stereo not given in full)	FLuc modulator 15µM (no result: SMN2 splice enh)
C/C(=N\NC(=O)c1cc(C(C)C)[nH]n1)c1ccco1	uPA surface inh inconclusive, SMN2 splice enh 2.8µM, ELG1 genotoxic inconclusive, Rab9 promoter act 2.5µM, FLuc modulator 12µM, NPC1 prom act 4µM
COc1ccc(C(C)(C)C)cc1NC(=O)C1CC(=O)N(C2CCCC2)C1 (stereo not given)	none (no result: SMN2 splice enh, Rab9 promoter act, FLuc modulator, NPC1 prom act)
Cc1ccc(-c2cnn(-c3cccc([N+](=O)[O-])c3)c2N)cc1	ELG1 genotoxic inconclusive, Rab9 promoter act 3.16µM, FLuc modulator 12µM, NPC1 prom act 2.24µM
Cc1cccnc1Nc1nc(-c2ccc(O)c(O)c2)cs1	uPA surface inh inconclusive, ELG1 genotoxic 5.2µM, Rab9 promoter act inconclusive, FLuc modulator 17µM
NC(=O)c1c(NC(=O)c2ccccc2F)sc2c1CCCC2	ELG1 genotoxic inconclusive, Rab9 promoter act 0.89µM, FLuc modulator 1.9µM, NPC1 prom act 1.6µM (no result: SMN2 splice enh)
CC(=O)Nc1ccc2cc3ccc(NC(C)=O)cc3nc2c1	uPA surface inh inconclusive, ELG1 genotoxic inconclusive, Rab9 promoter act inconclusive, FLuc modulator 10.7µM, NPC1 prom act inconclusive (no result: SMN2 splice enh)
CCC(C)NC(=O)Cn1c(-c2ccccc2)cc(C(C)=O)c1C (stereo not given)	none
O=c1c2ccccc2oc2nc(-c3ccco3)n(-c3ccccc3)c(=O)c12	SMN2 splice enh 13µM, Rab9 promoter act inconclusive, NPC1 prom act inconclusive
CCCC(=O)Nc1ccc(NC(=O)c2ccccc2F)cn1	Rab9 promoter act inconclusive, FLuc modulator inconclusive, NPC1 prom act inconclusive (no result: SMN2 splice enh)
Cc1ccc(-n2nnnc2CNC(=O)c2ccccc2S(C)(=O)=O)cc1C	none (no result: uPA surface inh, SMN2 splice enh, ELG1 genotoxic, Rab9 promoter act, NPC1 prom act)
